{"source": "PubChem BioAssay (Tox21)", "note": "“And” between values parts separate entries of the source, which are not always exact repeats. Equal values may be shown once. Records with an inconclusive call do not appear. Entries that show only a call come without a potency. Some compounds were tested as several samples or in several runs, with calls that do not always agree. The source made the active and inactive calls. Calls follow the shape of the full dose curve. Potency is read from the fitted curve at half-maximal effect."}
{"experiment": "qHTS assay for small molecule agonists of the p53 signaling pathway - cell viability (AID 651633); also: nearly all actives have a fitted effect of over 30% in size;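 as to activity change, negative = cytotoxicity: p53RE-bla HCT reporter cells with a stable beta-lactamase p53 reporter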", "conditions": "p53RE-bla HCT-116 viability, ATP luminescence, 16 h; series mostly up to 83.3 µM", "excerpt": "National Center for Advancing Translational Sciences [NCATS]\nNIH Chemical Genomics Center [NCGC]\nU.S. Environmental Protection Agency [EPA]\nNational Institutes of Environmental Health Sciences [NIEHS]\nNational Toxicology Program [NTP]\nU.S. Food and Drug Administration [FDA]\np53, a tumor suppressor protein, is activated following cellular insult, including DNA damage and other cellular stresses. The activation of p53 regulates cell fate by inducing DNA repair, cell cycle arrest, apoptosis, or cellular senescence. The activation of p53, therefore, is a good indicator of DNA damage and other cellular stresses. […] The activation of the reporter gene under culture conditions can be detected by fluorescence intensity. This cell line was used to screen the Tox21 compound library in a 1536-well plate format and to identify agonists that activate the p53 signaling pathway.\nTox21 Assay Protocol Summary:\nThe p53RE-bla cells were dispensed at 4,000 cells/5 ul/well in 1536-well black wall/clear bottom plates using a Multidrop dispenser. After the assay plates were incubated at a 37 C/5% CO2 incubator for 5 hours, 23 nL of compounds dissolved in DMSO, positive controls or DMSO only was transferred to the assay plate by a pin tool. The plates were incubated at 37 C for 16 hours. After 1 uL of LiveBLAzerTM B/G FRET substrate was added using a Flying Reagent Dispenser, the plates were incubated at room temperature for 2 hours, and fluorescence intensity was measured by an Envision plate reader.\nFor cell viability readout that measures cytotoxicity, 4 ul/well of CellTiter-Glo reagent was added into the assay plates using a Flying Reagent Dispenser. After 30 min incubation at room temperature, the luminescence intensity in the plates was measured using a ViewLux plate reader."}
{"smiles": "CCN(CC)C(=O)N[C@@H]1C=C2c3cccc4[nH]cc(c34)C[C@@H]2N(C)C1", "Potency": "inactive"}
{"smiles": "Clc1ccc(C2(Cn3cncn3)OCCO2)c(Cl)c1", "Potency": "inactive"}
{"smiles": "CCCCC(CC)COC(=O)c1ccccc1C(=O)OCC(CC)CCCC", "note": "(stereo not given)", "Potency": "inactive"}
{"smiles": "O=[N+]([O-])c1ccc(Cl)c(Cl)c1Cl", "Potency": "inactive"}
{"smiles": "C[N+]1(C)[C@@H]2CC[C@H]1CC(OC(=O)C(CO)c1ccccc1)C2", "note": "(stereo not given in full)", "Potency": "inactive"}
{"smiles": "CCCCCCCCCCCCCCn1cc[n+](C)c1", "Potency": "43.4 µM (active) and 67.8 µM (active) and inactive"}
{"smiles": "CCCCCON=O", "Potency": "inactive"}
{"smiles": "[O-][Cl+3]([O-])([O-])O", "Potency": "inactive"}
{"smiles": "CN=C=O", "Potency": "inactive"}
{"smiles": "O=NN(CCO)CCO", "Potency": "inactive"}
{"smiles": "COc1cnc(OC)n2nc(NS(=O)(=O)c3c(OCC(F)F)cccc3C(F)(F)F)nc12", "Potency": "inactive"}
{"smiles": "CC(C)C(Br)C(=O)NC(N)=O", "note": "(stereo not given)", "Potency": "inactive"}
{"smiles": "N#CSCc1ccccc1", "Potency": "inactive"}
{"smiles": "O=[N+]([O-])c1cc(C(F)(F)F)c(Cl)c([N+](=O)[O-])c1Nc1ncc(C(F)(F)F)cc1Cl", "Potency": "27.3 µM (active)"}
{"smiles": "N#Cc1ccc(N(CC(N)=O)CC(F)(F)F)cc1C(F)(F)F", "Potency": "inactive"}
{"smiles": "CC(=O)[O-].CC(=O)[O-].O.O.O.[Pb+2]", "Potency": "inactive"}
{"smiles": "O=C1C(Cl)=C(Cl)C(=O)C(Cl)=C1Cl", "Potency": "19.3 µM (active) and 21.7 µM (active)"}
{"smiles": "[O]=[Cr][O][Cr]=[O]", "Potency": "inactive"}
{"smiles": "COC(=O)C(C)N(C(=O)c1ccco1)c1c(C)cccc1C", "note": "(stereo not given)", "Potency": "inactive"}
{"smiles": "ClSC(Cl)(Cl)Cl", "Potency": "inactive"}
{"smiles": "CCCC[N+]1(C)CCCC1", "note": "(tested in a mixture with another compound)", "Potency": "inactive"}
{"smiles": "Nc1cc(Cl)ccc1Cl", "Potency": "inactive"}
{"smiles": "COc1ccc2[nH]cc(CCN(C(C)C)C(C)C)c2c1", "Potency": "inactive"}
{"smiles": "CN1CCc2cc3c(cc2C1O)OCO3", "note": "(stereo not given)", "Potency": "inactive"}
{"smiles": "c1csc(-c2ccc(-c3cccs3)s2)c1", "Potency": "inactive"}
{"smiles": "Clc1c(Cl)c(Cl)c(Cl)c(Cl)c1Cl", "activity change, negative = cytotoxicity": "-24.8% [at 8.08 µM] (inactive)"}
{"smiles": "O=S(=O)(O)F", "Potency": "inactive"}
{"smiles": "S=C=NCCc1ccccc1", "Potency": "inactive"}
{"smiles": "O=Cc1ccccc1", "Potency": "inactive"}
{"smiles": "O=c1c2ccccc2c(=O)c2c1cc(Cl)c1[nH]c3c([nH]c12)c(Cl)cc1c(=O)c2ccccc2c(=O)c13", "Potency": "inactive"}
{"smiles": "C=CCOC(=O)c1ccccc1N", "Potency": "inactive"}
{"smiles": "CC(=O)[O-].CC(=O)[O-].[Co+2]", "Potency": "inactive"}
{"smiles": "CC(C)[C@@H](Nc1ccc(C(F)(F)F)cc1Cl)C(=O)OC(C#N)c1cccc(Oc2ccccc2)c1", "note": "(stereo not given in full)", "Potency": "inactive"}
{"smiles": "CCCCN(CCCC)C(=S)S", "Potency": "inactive"}
{"smiles": "Clc1ccc(C(c2ccc(Cl)cc2)C(Cl)Cl)cc1", "Potency": "62.1 µM (active) and 61.1 µM (active)"}
{"smiles": "CC(Cl)CCl", "note": "(stereo not given)", "Potency": "inactive"}
{"smiles": "COCCC#N", "Potency": "inactive"}
{"smiles": "COC(=O)/C=C(\\C)OP(=O)(OC)OC", "Potency": "inactive"}
{"smiles": "CC1(C)C(C=C(Cl)Cl)C1C(=O)OC(C#N)c1ccc(F)c(Oc2ccccc2)c1", "note": "(stereo not given)", "Potency": "inactive"}
{"smiles": "c1ccc2c(c1)cc1ccc3cccc4ccc2c1c34", "Potency": "inactive"}
